Screen size: about 390,000 compounds; about 17,000 (4.4%) were called active. About 8% were inconclusive and are not listed. Shown is part of a subset that was picked to be rich in actives. Entries that show only a call come without a potency. Values without a mark were called inactive. Calls come from the whole dose curve; as a rule, active = well fitted inhibition curve with a large enough effect; inconclusive = small, poorly fitted or top-dose-only effect; inactive = no such curve, though single readings can be large or run the other way.
The compounds below were run against Lysine-specific demethylase 4A (Homo sapiens) (UniProt O75164) (assay: qHTS Assay for Inhibitors of JMJD2A-Tudor Domain). Conditions: AlphaScreen JMJD2A-Tudor / H3K4me3 peptide binding; series mostly up to 114 µM.
Chain of Lysine-specific demethylase 4A (Homo sapiens) (O75164 whole entry, looked up, the tested form may be a part): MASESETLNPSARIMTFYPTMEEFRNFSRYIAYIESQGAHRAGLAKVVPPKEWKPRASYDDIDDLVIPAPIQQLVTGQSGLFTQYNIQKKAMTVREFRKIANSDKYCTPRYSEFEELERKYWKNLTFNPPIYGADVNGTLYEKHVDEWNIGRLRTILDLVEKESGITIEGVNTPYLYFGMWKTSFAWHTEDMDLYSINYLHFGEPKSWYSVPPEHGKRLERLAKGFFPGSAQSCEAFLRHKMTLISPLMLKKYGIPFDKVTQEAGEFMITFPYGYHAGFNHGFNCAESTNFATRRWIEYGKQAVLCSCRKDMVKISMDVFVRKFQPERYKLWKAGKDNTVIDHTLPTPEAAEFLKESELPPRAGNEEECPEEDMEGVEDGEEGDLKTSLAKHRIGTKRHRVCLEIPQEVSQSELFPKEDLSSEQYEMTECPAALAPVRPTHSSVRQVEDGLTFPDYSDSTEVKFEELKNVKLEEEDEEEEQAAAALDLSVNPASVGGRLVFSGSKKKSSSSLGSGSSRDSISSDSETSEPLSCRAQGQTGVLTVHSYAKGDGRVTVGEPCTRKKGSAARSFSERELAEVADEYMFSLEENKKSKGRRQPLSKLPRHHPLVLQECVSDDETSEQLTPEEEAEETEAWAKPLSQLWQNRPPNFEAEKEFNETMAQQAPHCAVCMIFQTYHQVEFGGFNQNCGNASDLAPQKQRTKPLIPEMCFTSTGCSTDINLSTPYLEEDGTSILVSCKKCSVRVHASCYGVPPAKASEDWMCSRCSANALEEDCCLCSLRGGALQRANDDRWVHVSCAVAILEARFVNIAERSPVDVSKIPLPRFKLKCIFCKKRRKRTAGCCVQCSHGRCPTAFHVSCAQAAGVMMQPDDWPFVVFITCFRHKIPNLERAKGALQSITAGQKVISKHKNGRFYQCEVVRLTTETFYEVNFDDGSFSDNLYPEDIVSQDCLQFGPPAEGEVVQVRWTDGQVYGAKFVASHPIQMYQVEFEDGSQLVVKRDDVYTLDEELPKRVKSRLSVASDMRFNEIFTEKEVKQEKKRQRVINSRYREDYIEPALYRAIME
With `COc1ccc(CC(=O)N2CC(=O)Nc3ccc(Br)cc3C2c2ccc(F)cc2)cc1OC` (stereo not given) the Potency was “inactive”. `Cn1ccc(=Nc2ccc(NC(=O)c3ccc(N=c4ccn(C)c5ccc([N+](=O)[O-])cc45)cc3)cc2)cc1` was tested, and the Potency was 56.2 µM (active). `O=C(CNS(=O)(=O)c1cccs1)N1CCN(c2ccccc2Cl)CC1` was tested, and the Potency was “inactive”. In the case of `CN(C)c1ccc(Nc2c3c4c(cccc4n(C)c2=O)C(=O)c2ccccc2-3)cc1`, the Potency is reported as 3.55 µM (active). With `Cc1nnc(SCC(=O)NCc2ccccc2Cl)c2nn(-c3ccccc3)c(C)c12` the Potency was “inactive”. For `Oc1ccc(CN2CCN(c3ncccn3)CC2)cc1`, the Potency was 50.1 µM (active). For `Cc1ccc(S(=O)(=O)NCCC(c2ccccc2)c2ccccc2)cc1C(=O)O`, the Potency was 79.4 µM (active). In the case of `CC(C)CCNC(=O)CSc1nc2ccccc2nc1Cc1ccc(Cl)cc1`, the Potency is reported as “inactive”. For `O=C(NC1CC(=O)N(c2ccc(F)cc2)C1)C1CCCCC1` (stereo not given), the Potency was “inactive”. `CC1(C)SC2c3ccccc3C(=O)N2[C@@H]1C(=O)NCc1ccco1` (stereo not given in full) was tested, and the Potency was “inactive”. `Fc1ccc(-c2nc(Nc3cccc(Cl)c3)nc3c2COc2ccccc2-3)cc1` was tested, and the Potency was “inactive”. With `CCOc1ccc(C2CC(=O)c3c([nH]c(C(=O)OCc4ccccc4)c3C)C2)cc1` (stereo not given) the Potency was “inactive”. `O=C(Nc1ncccc1O)c1ccc(C(=O)c2ccccc2)cc1` was tested, and the Potency was “inactive”. With `COc1ccc(C)cc1N(CC(=O)N1CCC(C)CC1)S(=O)(=O)c1ccc(C)cc1` the Potency was “inactive”. With `COc1cc(OC)cc(-c2c(-c3ccc(F)cc3)c3cc(-c4ccc5cc[nH]c5c4)ccc3n2C)c1` the Potency was “inactive”. `COc1ccc(OC)c(CNC(=O)c2c3c(nc4ccccc24)C(=O)N(C2CCCCC2)C3)c1` was tested, and the Potency was “inactive”. `CCOC(=O)N1CCN(CCC(=O)Nc2cc(OC)ccc2OC)CC1` was tested, and the Potency was “inactive”. `COc1ccc(OC)c(NC(=O)C2CCN(S(=O)(=O)c3ccc(C)cc3)CC2)c1` was tested, and the Potency was “inactive”. In the case of `COc1ccc(CCNC(=O)c2cnc3sc(N4CCCCCC4)nn3c2=O)cc1OC`, the Potency is reported as “inactive”. With `CN(C(=O)CN1C(=O)/C(=C/c2ccc(Cl)cc2)SC1=S)C1CCS(=O)(=O)C1` (stereo not given) the Potency was “inactive”. `COc1cccc(CNC(=O)C2CCN(S(=O)(=O)c3ccc4c(ccn4C)c3)CC2)c1` was tested, and the Potency was “inactive”. `COc1ccc(/C=C/C(=O)NC(=S)N2CCCC(C(N)=O)C2)cc1` (stereo not given) was tested, and the Potency was “inactive”. For `Cc1cccc2c(=O)cc(CSc3ccccc3NC(=O)C(C)C)[nH]c12`, the Potency was “inactive”. With `Fc1ccc(/C=N/n2c(COc3ccccc3)n[nH]c2=S)cc1` the Potency was 56.2 µM (active). With `COc1ccc(C(=O)N/N=C(\C)CC(=O)Nc2ccc(Cl)cn2)cc1` the Potency was “inactive”. `O=C(CNC(=O)c1ccc(Cl)cc1Cl)OC(C(=O)Nc1cc(C(F)(F)F)ccc1Cl)c1ccccc1` (stereo not given) was tested, and the Potency was “inactive”. With `COc1cccc(-n2c(=O)c3c(C)c(C(=O)N(C)C)sc3n(Cc3cccc(C)c3)c2=O)c1` the Potency was “inactive”. With `COc1ccc(C)cc1Nc1nc2ccccc2c2nnc(C)n12` the Potency was “inactive”. For `COc1ccc(/C=N/N=C2/C(=O)Nc3ccccc32)cc1O`, the activity change, negative = inhibition was -12.8% [at 11.4 µM]. `Cn1c2ccccc2c(=O)c2c(=O)n(Cc3ccco3)c(COc3ccccc3)nc21` was tested, and the Potency was 44.7 µM (active). For `COc1cccc(OC)c1C(=O)Nc1nnc(C(C)C)s1`, the Potency was “inactive”. `CCn1c(C)c(C)c2cc(C(=O)N3CCN(c4cccc(C)c4C)CC3)ccc21` was tested, and the Potency was 31.6 µM (active). With `C=CCn1c(-c2ccccc2OCC)n[nH]c1=S` the Potency was 4.47 µM (active). In the case of `O=C(Nc1ccc(F)cc1F)N1CCCN(CCOc2ccccc2)CC1`, the Potency is reported as “inactive”. `CSc1n[nH]c(=S)n1N` was tested, and the Potency was 17.8 µM (active). `CCn1c(Cc2cccs2)nnc1SCC(=O)c1ccc(C)cc1` was tested, and the Potency was “inactive”. With `Cc1ccc(Cl)cc1NC(=O)CSc1nc2ccccc2nc1Cc1ccccc1` the Potency was “inactive”. With `COc1ccc(Cl)cc1NC(=O)CCn1c(=O)c2cccn2c2ccccc21` the Potency was “inactive”. In the case of `CCN1CCN(CCNC(=O)c2ccc(/C=C3/Sc4ccccc4N(Cc4cccc(C)c4)C3=O)cc2)CC1`, the Potency is reported as 50.1 µM (active). `O=C(COc1ccccc1F)OCc1cc(=O)n2nc(C3CCCCC3)sc2n1` was tested, and the Potency was “inactive”. `COc1ccccc1-c1noc(CSc2nnc(-c3ccccc3)n2-c2ccc(C)c(C)c2)n1` was tested, and the Potency was “inactive”. With `COc1ccc(/C=N/NC(=O)C2CC2)c(OC)c1OC` the Potency was “inactive”. For `CCc1ccc(NC(=O)CSc2nc3c([nH]c4ccccc43)c(=O)n2-c2cccc(OC)c2)cc1`, the Potency was “inactive”. `COc1ccc(-c2nc3c(c(SCC(=O)Nc4ccc(C(=O)O)cc4)n2)Cc2ccccc2O3)cc1` was tested, and the Potency was 35.5 µM (active). In the case of `COc1ccc(OC)c(NC(=O)CSC2=Nc3ccccc3C3=NC(CC(=O)NCCc4ccccc4)C(=O)N23)c1` (stereo not given), the Potency is reported as “inactive”. `CCOC(=O)C1=C(CN2CCc3ccccc32)NC(=O)NC1c1cccc([N+](=O)[O-])c1` (stereo not given) was tested, and the Potency was 44.7 µM (active). For `Cc1ccc(C)c(NC(=S)NCC(c2cccnc2)N2CCOCC2)c1` (stereo not given), the Potency was “inactive”. In the case of `CCc1cnc2c(c1SCC(=O)c1ccccc1)c(=O)n(C)c(=O)n2C`, the Potency is reported as “inactive”. With `CCc1cc(-c2nnc(SCC(=O)NC3CC3)n2C)cs1` the Potency was “inactive”. In the case of `CCN(C(=O)CN1CCN(Cc2ccccc2)CC1)c1c(N)n(Cc2ccccc2)c(=O)[nH]c1=O`, the Potency is reported as 12.6 µM (active). In the case of `C=CCc1cc(C)ccc1OCCCn1ccnc1`, the Potency is reported as 20 µM (active). For `CC(C)c1cc(C(=O)O)n[nH]1`, the Potency was 28.2 µM (active). With `CCN(CC)CCOCCOc1ccc(Cl)c2ccccc12` the Potency was 25.1 µM (active). `COc1ccc(-c2nnc(SCC(=O)NC3CCCCC3)o2)cc1OC` was tested, and the Potency was “inactive”. For `Cc1ccc(-c2cc(-c3coc4ccccc4c3=O)c3c(n2)-c2cc(Cl)ccc2OC3)cc1`, the Potency was “inactive”. For `O=C(NCCN1CCOCC1)Nc1cccc(Cl)c1`, the Potency was “inactive”. With `O=C(Nc1nnc(C2=COCCO2)o1)c1ccc([N+](=O)[O-])s1` the Potency was 56.2 µM (active). `CC1CCN(S(=O)(=O)c2nnc(NC(=O)COc3ccccc3F)s2)CC1` was tested, and the Potency was “inactive”. With `CCCn1c(NC(=O)C23CC4CC(CC(O)(C4)C2)C3)nc2ccccc21` the Potency was “inactive”. `CN(Cc1ccccc1)C(=O)c1cc2c(=O)n(C)c3ccccc3c2s1` was tested, and the Potency was “inactive”. For `O=C(NCCSc1ccccc1)c1ccco1`, the Potency was “inactive”. With `CC(C)c1ccc(C2C(C#N)=C(N)Oc3c2oc(CO)cc3=O)cc1` (stereo not given) the Potency was “inactive”. In the case of `CN(CC(=O)NCCc1ccc(F)cc1)CC(=O)Nc1ccc(F)c(F)c1F`, the Potency is reported as “inactive”. With `Cc1cc(C)cc(NC(=O)NC2CCCCCCC2)c1` the Potency was “inactive”. With `Cc1ccc(N(C)C(=O)C2CCN(S(=O)(=O)c3ccc4c(c3)CCCN4C(=O)C3CCC3)CC2)cc1` the Potency was “inactive”. With `CCCN(C(=O)Cn1cc(S(=O)(=O)N2CCN(c3ccccc3F)CC2)c2ccccc2c1=O)c1cccc(C)c1` the Potency was “inactive”. For `COc1ccc(NC(=O)c2ccc3nc(C(C)C)oc3c2)cc1OC`, the Potency was “inactive”. For `COc1ccc(N=Nc2c(-c3ccc(OC)cc3)[nH]oc2=O)cc1`, the Potency was “inactive”. For `O=C(NC1CCCCC1)c1ccc2c(c1)N(Cc1ccc(Cl)cc1)C(=O)c1ccccc1S2=O` (stereo not given), the Potency was “inactive”. With `O=C(Oc1ccc([N+](=O)[O-])cc1)c1ccc2ccccc2n1` the Potency was 28.2 µM (active). `Nc1nc(SCc2ccc([N+](=O)[O-])cc2)c2ncn(C3OC(CO)C(O)C3O)c2n1` (stereo not given) was tested, and the Potency was “inactive”. `CCN(Cc1ccccc1)S(=O)(=O)c1ccc2c(c1)CCCN2C(C)=O` was tested, and the Potency was “inactive”. In the case of `O=C(NCc1ccccc1)C(=O)NCC(c1ccco1)S(=O)(=O)c1ccc(Cl)cc1` (stereo not given), the Potency is reported as “inactive”. With `Cn1c(=O)c2c(nc(Oc3ccc(C#N)cc3)n2Cc2ccc(Cl)cc2Cl)n(C)c1=O` the Potency was “inactive”. For `CCOc1ccc(-n2c(O)c(/C=N/Nc3nnc(C)c(=O)[nH]3)c3ccccc3c2=O)cc1`, the Potency was 28.2 µM (active). With `CN1C(=O)c2[nH]nc(-c3ccc(F)cc3)c2C1c1ccccn1` (stereo not given) the Potency was “inactive”. With `COc1ccc2oc(=O)cc(CN3CCOCC3)c2c1` the Potency was “inactive”. In the case of `CCOC(=O)C1CCCN(S(=O)(=O)c2cc(-c3cc(C)no3)ccc2OC)C1` (stereo not given), the Potency is reported as “inactive”. In the case of `CCn1c(SCC(=O)c2ccc3ccccc3c2)nnc1-c1cccs1`, the Potency is reported as 79.4 µM (active). With `COc1cc(Cl)c(S(=O)(=O)N2CCN(Cc3ccc4c(c3)OCO4)CC2)cc1Cl` the Potency was “inactive”. `CC(=O)c1ccc(NC(=O)C2CCN(S(=O)(=O)c3c(C)noc3/C=C/c3ccc(C)cc3)CC2)cc1` was tested, and the Potency was “inactive”. `CC(C)c1ccc(NC(=O)C2CCN(c3nc(-c4ccc(C(C)C)cc4)no3)CC2)cc1` was tested, and the Potency was “inactive”. For `COc1cc(C2/C(=C(\O)c3ccc4c(c3)CC(C)O4)C(=O)C(=O)N2c2nnc(C)s2)cc(OC)c1OC` (stereo not given), the Potency was 44.7 µM (active). In the case of `Cc1cc(C)nc(S/C=C/C(=O)c2ccccc2)n1`, the Potency is reported as “inactive”. For `Nc1ccc(C(=O)Nc2ccccc2N)cc1`, the Potency was “inactive”. In the case of `COc1cccc(C(=O)Nc2ccc(-c3cc(C(F)(F)F)nn3-c3ccccc3)cc2)c1`, the Potency is reported as “inactive”. With `Cc1ccc(Nc2c(-c3ccc(C)s3)nc3ccccn23)cc1` the Potency was “inactive”. In the case of `COc1ccc(-c2onc(C)c2C)cc1S(=O)(=O)NCC1CCN(Cc2cccc(F)c2)CC1`, the Potency is reported as “inactive”. `CCOCCCNC(=O)c1c(NC(=O)c2nc(SC)ncc2Cl)sc2c1CCCC2` was tested, and the Potency was “inactive”. With `CCc1nn(CC(=O)N2CCN(c3ccc(Cl)cc3)CC2)c(=O)c2cc3occc3n12` the Potency was “inactive”. With `O=[N+]([O-])c1cc(-c2nc(-c3ccccc3)no2)ccc1NCc1ccco1` the Potency was “inactive”. With `O=C(NC(=O)c1ccccc1N1CCCCC1)Nc1ccc(Br)cc1` the Potency was “inactive”. In the case of `CCOc1ccc(NC(=O)CCc2c(C)nn(-c3ccc(N4CCCC4)nn3)c2C)cc1`, the Potency is reported as “inactive”. In the case of `COc1ccc(Cc2nc3ccc(C(=O)NCc4ccc(OC)cc4OC)cc3o2)cc1`, the Potency is reported as “inactive”. In the case of `C#CCOc1ccccc1/C=C1/C(=O)ON=C1C`, the Potency is reported as “inactive”. With `COc1cc(C(CC(=O)NCCC(C)C)N2Cc3ccccc3C2=O)cc(OC)c1OC` (stereo not given) the Potency was “inactive”. In the case of `COc1cc(/C=C/C(=O)OCC(=O)c2ccccc2)cc(OC)c1OC`, the Potency is reported as “inactive”. For `COc1ccc(C2=CC(c3ccccc3Cl)n3nc(-c4ccc(Cl)cc4)nc3N2)cc1` (stereo not given), the Potency was “inactive”. In the case of `O=C(COC(=O)c1ccc(F)cc1F)Nc1ncccn1`, the Potency is reported as 28.2 µM (active). In the case of `Cc1ccc(NN=Nc2nc3c([nH]2)c(=O)n(C)c(=O)n3C)cc1`, the Potency is reported as 14.1 µM (active).

— PubChem BioAssay AID504339 (National Center for Advancing Translational Sciences (NCATS), 2011)
Note: nearly all actives have a fitted effect of over 50% in size.
Potency is the fitted concentration of half-maximal effect.
